Source: PubChem BioAssay (NCI)
This is part of a sample that, as a whole, favours compounds with a hit. Of some 83,000 tested, about 20% had one in any assay.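 Method: cells in 96-well plates; compound added at one concentration; 48 h incubation; percent growth measured; values under 10 scored active.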 The source made the active and inactive calls.

Tested on: MALME-3M melanoma
Test: NCI-60 one-dose screen, 48 h (100 = growth as untreated, 0 = no growth, -100 = all killed)
Conditions: 10 µM

Row | Structure (SMILES) | growth
1 | COc1cc(C2CC(=O)Nc3c2c(C)nn3-c2nc3ccccc3[nH]2)cc(OC)c1O (stereo unspecified) | 47.3% (inactive)
2 | CCCCC(CC#N)(CCC)CCC | 82.7% (inactive)
3 | COc1cc(C)c2sc3ccccc3c(=O)c2c1NCCN(C)C | 38.9% (inactive)
4 | O=C(CCl)N1c2ccccc2Sc2ccc3ccccc3c21 | -43.4% (active)
5 | CCOC(=O)Nc1ccc2c(c1)C(=O)N(CC)c1ccccc1O2 | 68% (inactive)
6 | COc1ccc(-c2cc(/C=C/C(=O)c3ccc(N)cc3)[nH]n2)cc1OC | 109% (inactive)
7 | CCCCCCCCCCSC(=N)N (tested in a mixture with another compound) | 82.7% (inactive)
8 | CCOC(=O)c1cc(-c2ccccc2)nc(N)n1 | 111% (inactive)
9 | CCCOCC(O)CNCCN (stereo unspecified) | 106% (inactive)
10 | O=C(Nc1ccc(OCc2nnc(-c3ccccc3)o2)c(F)c1)Nc1ccc(Cl)c(Cl)c1 | 57.8% (inactive)
11 | Cc1[nH]nc2c(=S)[nH]c(=O)[nH]c12 | 88.2% (inactive)
12 | CCC(OC(=O)CC(C)C)c1ccccc1 (stereo unspecified) | 110% (inactive)
13 | C/C=C\COc1cc(C)c(Cl)cc1Cl | 95.9% (inactive)
14 | CC(=O)N(O)c1ccc(/C=C/c2ccccc2)cc1 | 94% (inactive)
15 | CCOC(=O)c1c(C(F)(F)F)n([O-])c2ccc(OC)cc2[n+]1=O | 25.8% (inactive)
16 | NCCNc1ccc2cc(-c3nc4ccccc4[nH]3)c(=O)oc2c1 | 105% (inactive)

Row | Structure (SMILES) | growth
17 | Nc1ccc(Sc2ccc3c4c2cccc4c(=O)n2c4ccccc4nc32)cc1 | 34% (inactive)
18 | COc1cccc(C(=O)NNc2nc(N3CCOCC3)nc(N3CCN(C(c4ccccc4)c4ccccc4)CC3)n2)c1 | 91.7% (inactive)
19 | C=CCN1C(=O)/C(=C\c2ccc3c(c2)CCC3)SC1=S | 93.7% (inactive)
20 | COc1cccc(-c2nnc(COc3ccc(-c4nc5ccc(C)cc5[nH]4)cc3OC)o2)c1 | 52.8% (inactive)
21 | CNC(=O)c1cc(Oc2ccc(NC(=O)Nc3ccc(Cl)c(C(C)(C)C)c3)c(F)c2)ccn1 | 0.423% (active)
22 | CC(=O)/C(=C\c1ccc(Cl)cc1)c1ccccc1 | 73.1% (inactive)
23 | Cc1cc(C)c(C(=O)OC(C)CNC2CCCCC2)c(C)c1 (stereo unspecified) | 108% (inactive)
24 | CCCCC(=O)N(c1ccc(Nc2c3ccccc3nc3cc([N+](=O)[O-])ccc23)cc1)S(C)(=O)=O | 92.7% (inactive)
25 | O=C1/C(=C/c2ccc(O)cc2O)N=C2SCCCN12 | 101% (inactive)
26 | Cc1ccc2c(c1)-c1cc(C)nn1-c1ccc(C#N)cc1O2 | 76.1% (inactive)
27 | O=C(c1ccc(Cl)cc1)c1no[n+]([O-])c1C(=O)c1ccc(Cl)cc1 | -76.2% (active)
28 | Nc1nsc(C(=O)c2ccc(O)cc2)n1 | 109% (inactive)
29 | Cc1nc2cc(-n3c(-c4ccc(F)cc4)nc4ccccc4c3=O)ccc2n1Cc1ccccc1 | -45.1% (active)
30 | Cc1nnc2c3nnc(-c4ccc(Cl)cc4)n3c3ccccc3n12 | 88.6% (inactive)
31 | Cc1cc(C)c2c(Nc3ncnc4c3sc3nc(C)cc(C)c34)n[nH]c2n1 | 94.2% (inactive)
